Laboratory results published in PubChem BioAssay.
Values without a mark were called inactive. The source made the active and inactive calls. Unless noted, no stated cut-off is given here; in the data, active means inhibition above about 44%; inactive means the rest.

Columns and labels:
[1] = StAR promoter reporter inhibitors, counter-screen for LRH-1 inverse agonist project, cell-based, luminescence, high throughput (AID 651611; in the data active means inhibition above about 28%); details: StAR promoter luciferase reporter counterscreen, at 3.6 µM, hits give high values
[2] = target: Nuclear receptor subfamily 5 group A member 2 (Homo sapiens) (UniProt O00482); test: NR5A2 activity suppression in reporter cells – cell-based, luminescence, confirmation (AID 651613; in the data active means inhibition above about 42%;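 further: HEK293T cells co-transfected with LRH-1 and StAR promoter luciferase reporter; 0% = vehicle wells and 100% = parental cells lacking receptor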); details: cell-based LRH-1 luciferase reporter, inverse agonism; at 3.6 µM; hits give high values
[3] = target: Steroidogenic factor 1 (Homo sapiens) (UniProt Q13285); test: inverse agonism at SF1 nuclear receptor – cell-based, luminescence, high throughput, counter-screen for LRH-1 inverse agonist project (AID 651614); details: cell-based SF1 luciferase reporter, at 3.6 µM, hits give high values;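 further: cells cotransfected with StAR promoter reporter and SF1 expression vector; 0% = vehicle on cells with receptor and 100% = vehicle on cells lacking receptor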
[4] = compounds suppressing VP16-driven luciferase signal – cell-based, luminescence, high throughput, counter-screen for LRH-1 inverse agonist project (AID 651615; in the data active means inhibition above about 33%); details: Gal4-VP16 luciferase reporter cells, at 3.6 µM, hits give high values

Steroidogenic factor 1 (Homo sapiens), sequence (Q13285 whole entry, looked up, the tested form may be a part): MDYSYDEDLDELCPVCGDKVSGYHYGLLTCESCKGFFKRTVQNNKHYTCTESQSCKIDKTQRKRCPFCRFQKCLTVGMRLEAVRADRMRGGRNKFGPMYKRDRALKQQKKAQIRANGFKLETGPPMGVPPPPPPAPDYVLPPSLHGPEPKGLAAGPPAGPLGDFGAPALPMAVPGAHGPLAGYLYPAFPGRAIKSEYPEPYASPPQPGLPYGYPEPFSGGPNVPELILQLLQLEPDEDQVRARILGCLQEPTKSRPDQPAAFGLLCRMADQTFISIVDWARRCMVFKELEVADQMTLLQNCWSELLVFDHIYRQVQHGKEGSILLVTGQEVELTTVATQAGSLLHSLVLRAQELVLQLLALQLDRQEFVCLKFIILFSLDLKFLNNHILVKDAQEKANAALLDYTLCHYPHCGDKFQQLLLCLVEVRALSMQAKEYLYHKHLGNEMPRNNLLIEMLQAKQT
Nuclear receptor subfamily 5 group A member 2 (Homo sapiens), sequence (O00482 whole entry, looked up): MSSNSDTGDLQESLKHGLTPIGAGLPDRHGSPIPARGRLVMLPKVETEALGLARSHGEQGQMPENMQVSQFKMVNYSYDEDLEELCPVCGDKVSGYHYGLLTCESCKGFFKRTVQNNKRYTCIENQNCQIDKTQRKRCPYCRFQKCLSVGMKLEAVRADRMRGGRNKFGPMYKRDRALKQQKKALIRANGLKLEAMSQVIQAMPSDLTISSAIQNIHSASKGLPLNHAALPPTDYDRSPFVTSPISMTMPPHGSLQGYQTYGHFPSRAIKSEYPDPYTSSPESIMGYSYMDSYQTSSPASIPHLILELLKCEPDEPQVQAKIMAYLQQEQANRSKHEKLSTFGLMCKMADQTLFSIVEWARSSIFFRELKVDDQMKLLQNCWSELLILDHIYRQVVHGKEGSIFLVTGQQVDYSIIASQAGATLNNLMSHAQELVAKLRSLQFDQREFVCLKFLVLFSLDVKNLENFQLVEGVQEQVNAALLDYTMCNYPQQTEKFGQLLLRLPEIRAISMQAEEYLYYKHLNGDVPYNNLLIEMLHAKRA

O=C(COC(=O)Cc1ccc(F)cc1)NCCc1ccccc1
inhibition [1]: 3.74% | inhibition [2]: 37.8% | inhibition [3]: 36.3% | inhibition [4]: -0.51%

COc1cccc(C=Nc2ccc3c(c2)OCCO3)c1O
inhibition [1]: -5.52% | inhibition [2]: -12% | inhibition [3]: -7.99% | inhibition [4]: -25.9%

COc1ccc(S(=O)(=O)N2CCN(CC(=O)Nc3ccc(C)c(F)c3)CC2)cc1
inhibition [1]: 17.5% | inhibition [2]: 58.6% (active) | inhibition [3]: 51.9% (active) | inhibition [4]: -4.75%

COc1ccc(CCNC(=O)c2ccc(CSc3ccc(Cl)cc3)o2)cc1OC
inhibition [1]: -6.83% | inhibition [2]: 28.3% | inhibition [3]: 23.4% | inhibition [4]: 30.3%

CN1CCN(c2nc(-c3ccccc3O)nc3ccccc23)CC1
inhibition [1]: 5.26% | inhibition [2]: 42% (active) | inhibition [3]: 26.3% | inhibition [4]: 39.5% (active)

Cc1ccn2c(=O)nc(SCC(=O)Nc3ccc4c(c3)OCCO4)nc2c1
inhibition [1]: -9.07% | inhibition [2]: 49.3% (active) | inhibition [3]: 51% (active) | inhibition [4]: -15.9%

COc1cccc(-c2cc(NC=O)c3ncc(-c4ccc(C(C)=O)cc4)n3c2)c1
inhibition [1]: 45.1% (active) | inhibition [2]: 65.2% (active) | inhibition [3]: 60.1% (active) | inhibition [4]: -11.4%

COc1cc(N)c2ncccc2c1Cl
inhibition [1]: -0.07% | inhibition [2]: 17.4% | inhibition [3]: 11.9% | inhibition [4]: 10.7%

Cc1c(NC(=O)C(C)OC(=O)c2ccc([N+](=O)[O-])s2)c(=O)n(-c2ccccc2)n1C (stereo not given)
inhibition [1]: 20% | inhibition [2]: 23.3% | inhibition [3]: 19.4% | inhibition [4]: -10.5%

O=[N+]([O-])c1cnccc1Nc1ccccc1
inhibition [1]: 7.45% | inhibition [2]: 62% (active) | inhibition [3]: 58.9% (active) | inhibition [4]: 1.98%

O=C(Nc1ccc(Cc2ccncc2)cc1)c1cccc([N+](=O)[O-])c1
inhibition [1]: -10.2% | inhibition [2]: 52.4% (active) | inhibition [3]: 51.9% (active) | inhibition [4]: 0.73%

Cc1cc(OCC(=O)Nc2cccnc2)c2c(C)c(C)c(=O)oc2c1
inhibition [1]: 10.8% | inhibition [2]: 63.2% (active) | inhibition [3]: 52.8% (active) | inhibition [4]: -34.7%

COc1ccc(C2=NS(=O)(=O)N(C)C(C(=O)N3CCc4ccccc4C3)=C2)cc1OC
inhibition [1]: 5.52% | inhibition [2]: 43% (active) | inhibition [3]: 46.2% (active) | inhibition [4]: 24.2%

COc1cc([N+](=O)[O-])ccc1NC(=O)Cn1ccsc1=N
inhibition [1]: 4.07% | inhibition [2]: 59.9% (active) | inhibition [3]: 57.6% (active) | inhibition [4]: -3.33%

COc1ccc(OCc2nnc3n2N=C(c2ccc(C)cc2)CS3)cc1
inhibition [1]: -0.29% | inhibition [2]: 26.3% | inhibition [3]: 28.9% | inhibition [4]: -1.91%

COc1ccc(N2C(=O)C(Cl)=C(N3CCOCC3)C2=O)cc1
inhibition [1]: 6.88% | inhibition [2]: 34.9% | inhibition [3]: 7.54% | inhibition [4]: 7.03%

COc1cc(C2c3cc4c(cc3OC(Nc3ccc(C(=O)O)cc3)C2C)OCO4)cc(OC)c1OC (stereo not given)
inhibition [1]: 44.5% (active) | inhibition [2]: 49.7% (active) | inhibition [3]: 60.9% (active) | inhibition [4]: 26.4%

Cc1cc(N2CCN(c3nc4ccccc4s3)CC2)n2ncnc2n1
inhibition [1]: 21.5% | inhibition [2]: 52.4% (active) | inhibition [3]: 54.6% (active) | inhibition [4]: 50.3% (active)

NC(=S)N/N=C/c1ccc(-n2nncc2-c2ccc(Cl)cc2)cc1
inhibition [1]: 12% | inhibition [2]: 51.6% (active) | inhibition [3]: 56.4% (active) | inhibition [4]: 6.68%

Cc1ccc(CNC(=O)COc2ccc(C(=O)c3ccc(F)cc3)cc2)cc1
inhibition [1]: 17.6% | inhibition [2]: 51% (active) | inhibition [3]: 35.8% | inhibition [4]: -11.9%

COc1c(/C=N/NC(N)=S)c(C)nn1-c1ccccc1
inhibition [1]: 1.43% | inhibition [2]: 39.5% | inhibition [3]: 27.9% | inhibition [4]: -8.71%

CCn1cc(Br)c(C(=O)Nc2ccccc2C(=O)OC)n1
inhibition [1]: 7.57% | inhibition [2]: 47.4% (active) | inhibition [3]: 46.6% (active) | inhibition [4]: -5.16%

COc1cc(NC(=O)c2ccc([N+](=O)[O-])o2)ccc1NC(=O)c1ccco1
inhibition [1]: 28.8% (active) | inhibition [2]: 62.5% (active) | inhibition [3]: 67% (active) | inhibition [4]: -17.9%

Cc1ccccc1NC(=O)c1ccc([N+](=O)[O-])o1
inhibition [1]: 8.33% | inhibition [2]: 64.8% (active) | inhibition [3]: 57.6% (active) | inhibition [4]: -16%

COC(=O)CC1(C(=O)OC)Oc2ccc(Br)cc2C(=O)N1c1cc(Cl)c(Cl)cc1Cl (stereo not given)
inhibition [1]: 12.1% | inhibition [2]: 58.5% (active) | inhibition [3]: 48.2% (active) | inhibition [4]: 20.2%
